# The list is not random: actives were taken first. Their share in the collection is about 28%.
# hDAT+cocaine = changed human dopamine transporter uptake under cocaine IC80; LLC-PK1 hDAT cells, [14C]-dopamine uptake with cocaine IC80; actives deviate in either direction; 110,000 tested, 1.3% active; B-score at 10 µM; AID 449768;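 active = Z score or B-score, a plate-position-corrected score, falls beyond the plate's 99.7% confidence bounds, in either direction; inactive = both scores lie inside the 99.7% bounds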
# CYP2C19 inh = blocks human cytochrome P450 2C19; CYP2C19 Supersomes, luciferin-H EGE luminescence, 30 min; inhibition, % at 5 µM; 96,000 tested, 21% active; AID 778;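 active = CYP2C19 inhibition above a set limit at 5 µM in the primary screen, cut at about 50% in these data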
# Target sequence (P33261 whole entry, looked up): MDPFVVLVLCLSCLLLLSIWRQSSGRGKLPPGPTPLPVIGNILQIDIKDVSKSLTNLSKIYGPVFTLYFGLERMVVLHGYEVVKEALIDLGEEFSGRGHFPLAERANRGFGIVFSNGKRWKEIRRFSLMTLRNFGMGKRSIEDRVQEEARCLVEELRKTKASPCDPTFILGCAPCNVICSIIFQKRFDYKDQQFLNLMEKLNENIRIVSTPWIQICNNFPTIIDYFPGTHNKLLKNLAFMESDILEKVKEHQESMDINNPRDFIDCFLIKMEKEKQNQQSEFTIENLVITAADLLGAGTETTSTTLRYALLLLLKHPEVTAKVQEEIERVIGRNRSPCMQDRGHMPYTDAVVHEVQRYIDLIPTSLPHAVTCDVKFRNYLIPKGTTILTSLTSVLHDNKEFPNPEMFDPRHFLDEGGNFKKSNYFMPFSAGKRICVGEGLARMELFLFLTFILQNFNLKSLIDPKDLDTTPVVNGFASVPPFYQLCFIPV
# CYP2C19 act = cytochrome P450 2C19 (human) activation; recombinant CYP2C19, luciferin-H EGE luminescence; stronger effect = higher value; 0 = fully inhibited enzyme, 1 = untreated enzyme; activation factor at 5 µM; 96,000 tested, under 10 active;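 active = activation factor of at least 2 at 5 µM in the primary screen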
# D1 mod = allosterically modulates the human D1 dopamine receptor; P21728; HEK293 D1, CRE-luciferase, dopamine EC30 potentiation; actives deviate in either direction; B-score at 10 µM; 58,000 tested, 5.9% active; AID 641;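 active = luminescence count or its row- and column-corrected plate score outside the 99.7% band of the plate's sample wells, on either side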
# CYP2C9 act = increases human cytochrome P450 2C9 activity; P11712; recombinant CYP2C9, luciferin-H conversion, luminescence; stronger effect = higher value; factor 1 = untreated enzyme, 0 = blocked; activation factor at 5 µM; 96,000 tested, 1.4% active;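 active = activation factor of 2 or more for CYP2C9 at a 5 µM dose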
# CYP2C9 inh = human CYP2C9 inhibition; P11712; CYP2C9 Supersomes, luciferin-H conversion, luminescence; inhibition, % at 5 µM; 96,000 tested, 20% active; AID 777;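 active = blocking of liver enzyme CYP2C9 beyond about 50% at 5 µM, limit read from the data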
# Hits are given with their value; 0 = inactive; - = no result shown.
SMILES,hDAT+cocaine,CYP2C19 inh,CYP2C19 act,D1 mod,CYP2C9 act,CYP2C9 inh
COC(=O)C1=C(C)OC(N)=C(C#N)C1c1c(C)nn(-c2ccccc2)c1Cl (stereo unspecified),0,97,0,0,0,96
O=C(O)c1cc(N2C(=O)C3CC=CCC3C2=O)ccc1NCc1cccnc1 (stereo unspecified),-,0,0,-,0,0
CCCCC(=O)Nc1ccc(C(=O)Nc2nnc(COC)s2)cc1,0,0,0,-,0,0
O=C(Oc1ccccc1)c1ccc(COC(=O)c2cnccn2)cc1,0,0,0,-,0,56.3
CCC(C)Cn1c(C)nc2ccccc21 (stereo unspecified),0,52,0,0,0,0
CCOc1ccc(N2C(=O)CC(N3CCN(C(=O)CN4CCCC4)CC3)C2=O)cc1 (stereo unspecified),0,0,0,-,0,0
O=C(CN1CCN(CC(=O)Nc2ccccc2C(F)(F)F)CC1)Nc1ccccc1F,0,85,0,0,0,0
O=C(Nc1ccc(Oc2ccc(NC(=O)c3ccco3)c(NC(=O)c3ccco3)c2)cc1)c1ccco1,0,51,0,0,0,73
CCCCN(C)C(=O)CCCc1c[nH]c2ccccc12,0,-,-,-,-,-
CCOC(=O)c1c(C)nc2sc3c(=O)n(-c4ccc(C(C)=O)cc4)nnc3c2c1-c1ccc(OC)cc1,0,59,0,-,0,0
CCCOc1ccccc1Cn1c(=O)oc2ccc(C)cc21,0,96,0,-,0,84
Cc1ccc(NS(=O)(=O)c2cccc(C(=O)n3ncc(C#N)c3N)c2)c(C)c1,0,0,0,0,0,51
COC(=O)c1ccc(CS(=O)(=O)c2ccc(C)cc2)cc1,0,0,0,-,0,58.5
Cc1sc2ncnc(SCC(=O)N3CCCC3=O)c2c1C,0,59,0,0,0,63
CN=C(Nc1ccc(Cl)cc1)c1ccc(C(F)(F)F)cc1,0,80,0,-,0,0
CC(=O)NCc1ccc2[nH]c(C)cc2c1,0,0,0,-,0,0
CCCCCC(=O)NC(NC(=S)N1CCOCC1)C(Cl)(Cl)Cl (stereo unspecified),0,-,-,-,-,-
COC(=O)C1CCCN1C(=O)C1CCCN1C(=O)CNC(=O)OCc1ccccc1 (stereo unspecified),0,0,0,0,0,0
O=C(NCCCN1CCN(c2ccccc2)CC1)Nc1ccccc1C(F)(F)F,0,0,0,-2.7,0,0
CCC(Cc1ccccc1)NC(=O)CCn1cccc1 (stereo unspecified),0,66,0,-,0,66
CCCC1(CCC)NC(=O)N(CC(=O)Nc2cccc(OC)c2)C1=O,0,0,0,0,0,0
COc1ccc(Cc2nnc(SCC(=O)NC3CCCC3)o2)cc1,0,-,-,-,-,-
CC(Sc1ccccc1)C(=O)Nc1ccc(N2CCOCC2)cc1 (stereo unspecified),0,0,0,-,0,0
COc1ccc(OC)c(S(=O)(=O)NC(C)(C)C)c1,0,52,0,-,0,0
CCn1c(N)c(C(=O)NC2CCCCC2)sc1=S,0,-,-,0,-,-
SMILES,hDAT+cocaine,CYP2C19 inh,CYP2C19 act,D1 mod,CYP2C9 act,CYP2C9 inh
O=C(Nc1nccs1)c1ccc(NC(=O)c2ccco2)cc1,0,0,0,0,0,51
COc1cc2nc(SCC(=O)NC3CC3)n(CCC3=CCCCC3)c(=O)c2cc1OC,-,-,-,0,-,-
Cn1c(=O)[nH]c(=O)c2c1nc(N1CCCCCC1)n2Cc1cccc2ccccc12,0,0,0,-,0,0
COc1ccc(CNC(=S)Nc2cccc(C)c2C)cc1,0,0,0,-,0,0
Cc1ccccc1OC(C)c1nc(-c2ccccc2)no1 (stereo unspecified),0,70,0,0,0,73
O=C(CNC(=O)c1ccco1)NCC(=O)OCc1ccc(Cl)cc1,0,0,0,-,0,0
Cc1ccc(N2C(=O)N(CC(=O)C(C)(C)C)c3ccccc3S2(=O)=O)cc1,0,-,-,-,-,-
CCOC(=O)N1CCN(C(=O)C(CC)n2nc(C)c3sc4ccccc4c3c2=O)CC1 (stereo unspecified),0,0,0,0,0,58.5
CCOc1ccc(CC(=O)N2CCN(c3ccc(N4CCOCC4)nn3)CC2)cc1OCC,-,0,0,0,0,0
CN(CCC#N)C(=O)Cn1nc(Cc2ccncc2)c2ccccc2c1=O,0,0,0,0,0,0
Cc1ccc(C)c(N2CCN(C(=O)c3cc4ccccc4oc3=O)CC2)c1,0,0,0,0,0,0
CC(C)OCCCNC(=O)c1ccncc1,0,89,0,0,0,75
COc1cc(C(O)P(=O)(OCC(C)C)OCC(C)C)cc(OC)c1OC (stereo unspecified),0,0,0,-,0,0
Clc1ccc2[nH]cc(-c3nnnn3-c3ccccc3)c2c1,0,0,0,-,0,0
N#Cc1c(NC(=O)COC(=O)C2CC3C=CC2C3)oc(-c2ccccc2)c1-c1ccccc1 (stereo unspecified),0,0,0,0,0,71
COc1cc(N2C(=O)CSC23C(=O)Nc2ccccc23)cc(OC)c1OC (stereo unspecified),0,0,0,0,0,0
Cc1ccc(C(=O)c2coc3c2C(=O)C(=O)c2ccccc2-3)cc1,0,0,0,-,0,72.2
COCc1[nH]nc2c1C(c1c(F)cccc1Cl)C(C#N)=C(N)O2 (stereo unspecified),0,57.6,0,0,0,0
COc1cccc(C(C(=O)NC(C)(C)C)N(C(=O)CCC(=O)Nc2cc(C)on2)C2CC2)c1OC (stereo unspecified),0,0,0,0,0,0
O=C(O)c1ccccc1NS(=O)(=O)c1ccc2c3c(cccc13)C(=O)N2,0,0,0,0,0,97
CCNCc1cc(Br)c(OCC(=O)Nc2ccccc2)c(OC)c1,0,-,-,-,-,-
O=C(O)C1=C[C@@H](c2ccc3c(c2)OCO3)C[C@@H](OCCCCO)O1,0,-,-,-,-,-
COc1ccc(NC(=O)CSc2nnc(-c3ccccc3)n2Cc2ccco2)c(OC)c1,0,91,0,0,0,86
CCCN(CCC)C(=O)C1CCN(c2cc(C)nc3c(-c4ccc(OC)c(OC)c4)c(C)nn23)CC1,0,0,0,0,0,51.3
COc1ccc(S(=O)(=O)NC(C)C(=O)O)cc1 (stereo unspecified),0,0,0,-,0,0
SMILES,hDAT+cocaine,CYP2C19 inh,CYP2C19 act,D1 mod,CYP2C9 act,CYP2C9 inh
CCCCCNC(=O)CCc1ccccc1,0,-,-,-,-,-
CCC(CO)n1c(SCc2cc(=O)oc3cc(C)ccc23)nc2ccccc2c1=O (stereo unspecified),0,96.9,0,-,0,98.1
Cc1ccc(Cn2c(NS(=O)(=O)c3ccccc3)nc3ccccc32)cc1,0,0,0,-,0,64
CCOC(=O)c1c(=O)n(O)c2ccc(OC)cc2[n+]1[O-],0,0,0,-,0,0
COc1ccc(NC(=O)c2cc(CC(C)C)on2)cc1OC,0,0,0,0,0,0
O=C(CCn1nc(-c2ccc(Cl)cc2)c2ccccc2c1=O)NCC1CCCO1 (stereo unspecified),0,0,0,-,0,0
Cc1ccc(S(=O)(=O)N2CCOCC2)cc1C(=O)OCC(=O)Nc1ccc2c(c1)OCO2,0,0,0,-,0,52.6

# Compound activity deposited in PubChem BioAssay by several laboratories.
